The record followed here is PubChem BioAssay (Tox21).

Where “and” joins values, the source holds several entries; their conditions need not be identical. Identical values can stand only once. Inconclusive results are not listed. A call without a number means that no potency is given here. Values without a mark were called inactive. Calls of active or inactive are those of the source. Calls follow the shape of the dose curve; as a rule, active = well fitted inhibition curve with a large enough effect in the signal ratio in the repeat runs (not every such curve was filed as active); inconclusive = weak or mixed curves, or effect the other way; inactive = no such curve, though single readings can be large or run the other way; the % refers to the signal ratio.
Potency is read from the fitted curve at half-maximal effect.

Chain of Bile acid receptor (Homo sapiens) (Q96RI1 whole entry, looked up): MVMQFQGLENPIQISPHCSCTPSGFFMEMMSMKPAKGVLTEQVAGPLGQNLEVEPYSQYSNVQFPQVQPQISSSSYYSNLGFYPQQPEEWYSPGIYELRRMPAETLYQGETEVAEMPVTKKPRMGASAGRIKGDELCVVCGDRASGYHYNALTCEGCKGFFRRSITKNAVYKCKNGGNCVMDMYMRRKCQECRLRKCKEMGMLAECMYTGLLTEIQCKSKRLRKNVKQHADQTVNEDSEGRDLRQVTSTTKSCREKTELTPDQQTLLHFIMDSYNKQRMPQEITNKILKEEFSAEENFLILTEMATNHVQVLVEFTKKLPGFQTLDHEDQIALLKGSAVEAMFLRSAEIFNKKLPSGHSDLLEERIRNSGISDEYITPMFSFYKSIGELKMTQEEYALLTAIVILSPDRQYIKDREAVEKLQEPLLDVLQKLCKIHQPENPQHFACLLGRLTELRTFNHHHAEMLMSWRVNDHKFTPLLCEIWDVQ

This test addresses Bile acid receptor (Homo sapiens) (UniProt Q96RI1). The test can be described thus: qHTS assay to identify small molecule antagonists of the farnesoid-X-receptor (FXR) signaling pathway (AID 743217). Conditions: HEK293T FXR-UAS-bla, beta-lactamase ratio, CDCA-stimulated, 16 h; series mostly up to 62.6 µM; activity change, negative = inhibition: at the top concentration. The text has this:
U.S. Tox21 Program National Center for Advancing Translational Sciences [NCATS] NIH Chemical Genomics Center [NCGC] U.S. Environmental Protection Agency [EPA] National Institutes of Environmental Health Sciences [NIEHS] National Toxicology Program [NTP] U.S. Food and Drug Administration [FDA] Tox21 Assay Overview: The farnesoid-X-receptor (FXR), a nuclear hormone receptor, is highly expressed in liver, intestine, kidney and adrenal cortex. Natural ligands of FXR are the bile acids (Cholic acid, Chenodeoxy cholic acid etc). FXR is an important regulator of diverse metabolic pathways, including the bile acid homeostasis, lipid and glucose metabolisms. FXR regulates the expression of target genes by binding either as a monomer or as a heterodimer with the retinoid X receptor (RXR). Numerous studies have reported that FXR exerts protective function during cholestasis, diabetes, liver regeneration, and cancer. To identify compounds that inhibit FXR signaling, GeneBLAzer FXR-UAS-bla HEK 293T cell line (Invitrogen, Carlsbad, CA) containing a beta-lactamase reporter gene under the control of a UAS response element was used to screen the Tox21 10K compound library.
Tox21 Assay Protocol Summary: FXR-bla cells were dispensed at 5000 cells/5uL/well in 1536-well black wall/clear bottom plates using a Multidrop Combi (Thermo Fisher Scientific, Waltham, MA) dispenser. After the assay plates were incubated at 37C and 5% CO2 for 5 h, 23 nL of compounds dissolved in DMSO, positive controls or DMSO only was transferred to the assay plate by a Pintool station (Kalypsys, San Diego, CA), followed by addition of 1 uL Chenodeoxycholic acid (50 uM, final concentration in the wells). The assay plates were incubated at 37C for 16 h. After 1 uL of LiveBLAzerTM B/G FRET substrate was added using a Bioraptr Flying Reagent Dispenser (FRD) workstation (Beckman Coulter, Indianapolis, IN), the plates were incubated at room temperature for 2 h, and fluorescence intensity was measured by an Envision plate reader (PerkinElmer, Shelton, CT).
On to `CC/C(=C(/CC)c1ccc(O)cc1)c1ccc(O)cc1`, for which the Potency is 16.8 µM (active).

As to `CCOC(=O)C(C)Oc1ccc(Oc2cnc3cc(Cl)ccc3n2)cc1` (stereo not given), the Potency result is “inactive”. On to `C=CC(=O)OCCCC`, for which the Potency entry was “inactive”. On to `CC(C)[N+](C)(CCOC(=O)C1c2ccccc2Oc2ccccc21)C(C)C`, for which the Potency result is “inactive”. In the case of `CCCN1C=CN(C)C1`, the Potency result is “inactive”. In the case of `CC1(C)NC(=O)N(c2ccc([N+](=O)[O-])c(C(F)(F)F)c2)C1=O`, the Potency result is “inactive”. Take `CC(C)(C)c1cccc(C(C)(C)C)c1O`: the Potency result was “inactive”.

As to `NCCOCCO`, the Potency entry was “inactive”.

Take `Cc1ccc(C)c(O)c1`: the Potency result is “inactive”. With `CCC(Cc1c(I)cc(I)c(N)c1I)C(=O)O` (stereo not given), the “activity change, negative = inhibition” value was -2.34%.

Turning to `c1ccc2c(c1)ccc1cc3c(ccc4ccccc43)cc12`, the Potency entry was “inactive”. As to `CCO[Si](CCCNC(N)=O)(OCC)OCC`, the Potency result was “inactive”. Regarding `CN(C)/N=N/c1nc[nH]c1C(N)=O`, the Potency result is “inactive”. Consider `CC/C=C\C/C=C\C/C=C\CCCCCCCC(=O)O`, for which the “activity change, negative = inhibition” value was 2.3%. `CCCCCCCCCCCCO`: the Potency result is “inactive”. For the compound `CC1(C)OC(=O)NC1=O`, the Potency result is “inactive”. For the compound `C1CN(SSN2CCOCC2)CCO1`, the “activity change, negative = inhibition” value is -4.81%. With `CCCCCCCC/C=C\CCCCCCCC(=O)O`, the “activity change, negative = inhibition” value is 2.92% [at 81.1 µM]. Regarding `COc1cc([C@H]2Oc3cc([C@H]4Oc5cc(O)cc(O)c5C(=O)[C@@H]4O)ccc3O[C@@H]2CO)ccc1O`, the Potency result was “inactive”. For `Cc1ccc([N+](=O)[O-])c(C)c1`, the “activity change, negative = inhibition” value was -0.143%. Consider `O=C(O)COCCN1CCN(C(c2ccccc2)c2ccc(Cl)cc2)CC1` (stereo not given), for which the Potency result was “inactive”. Take `CCc1cccc2c3c([nH]c12)C(CC)(CC(=O)O)OCC3` (stereo not given): the Potency result was “inactive”. Consider `c1ccc2cc3ccccc3cc2c1`, for which the Potency result is “inactive”. For `Brc1nc2ccccc2s1`, the Potency result is “inactive”. As to `CC(=O)[C@H]1CC[C@H]2[C@@H]3CC=C4C[C@@H](O)CC[C@]4(C)[C@H]3CC[C@]12C`, the “activity change, negative = inhibition” value was -4.78%. Turning to `Oc1c(Cl)ccc(Cl)c1Cl`, the Potency result is “inactive”. Turning to `CC(=O)[C@@]1(O)CC[C@H]2[C@@H]3C[C@H](C)C4=CC(=O)C=C[C@]4(C)[C@@]3(F)[C@@H](O)C[C@@]21C`, the Potency result was “inactive”.

Consider `COC(=O)c1ccc(C)cc1`, for which the Potency result is “inactive”. On to `O=C(O)c1ccc(O)cc1`, for which the Potency entry is “inactive”. As to `Cc1ccc(C(C)(C)C)c(O)c1`, the “activity change, negative = inhibition” value is -17.7%. Consider `C=CCNCC=C`, for which the “activity change, negative = inhibition” value was 3.08%. On to `CN(Cc1cnc2nc(N)nc(N)c2n1)c1ccc(C(=O)N[C@@H](CCC(=O)O)C(=O)O)cc1`, for which the Potency was 0.376 µM (active).

With `CC(=O)OC(C)C`, the Potency result is “inactive”. `O=C(CCCN1CCC(O)(c2ccc(Cl)cc2)CC1)c1ccc(F)cc1`: the Potency result was “inactive”.

In the case of `IC(I)I`, the Potency entry was “inactive”. For the compound `O=C(O)CCCCCCCCCCCC(=O)O`, the Potency entry is “inactive”. Regarding `CCCCCC=O`, the Potency entry is “inactive”. `CN(C)CCCN1c2ccccc2Sc2ccc(Cl)cc21`: the Potency was 49 µM (active) and 26.6 µM (active). As to `C=CC(C)(O)CCC=C(C)C` (stereo not given), the Potency result is “inactive”. For the compound `C=C[Si](OCCOC)(OCCOC)OCCOC`, the Potency result was “inactive”.
